# The list is not random: actives were taken first. Their share in the collection is about 6.5%.
# FMDV inh = foot and mouth disease virus antiviral activity | FMDV antiviral cell-based qHTS | Potency, µM (series often up to 57.9 µM), inactives show at the highest dose activity change, negative = inhibition, most hits filed as inhibitors | 1.2% of 410,000 active | AID 1159524; calls by dose curve; tested in HEK293T cells; also: read-out not given here; potency is read from the fitted curve at half-maximal effect; nearly all actives have a fitted effect of over 45% in size
# HCMV antiviral = human cytomegalovirus inhibition; HFF cells, HCMV-luciferase reporter, 72 h; hits give low values; activity change, negative = inhibition, % at 57.5 µM; 4.5% of 410,000 active; in the data active = activity change below about -60%; inconclusive = no clear call, values can overlap the other calls; inactive = above about -39%
#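 HFF cells seeded 16 h at 37C, treated with compounds, infected with luciferase-reporter HCMV at MOI 1 PFU/cell; luciferase read at 72 h post infection, normalized to buffer-only and Salinomycin controls.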
# Lassa entry inh = Lassa virus entry inhibition; 1.2% of 300,000 active; Lassa virus pseudotype entry inhibition, cell reporter; AID 540256; Potency, µM (doses to about 37.9 µM), for the others: top-dose activity change, negative = inhibition, actives largely listed as inhibitors; calls by dose curve; tested in HEK293 cells; also: potency is read from the fitted curve at half-maximal effect; nearly all actives have a fitted effect of over 50% in size
# VACV Venus inh = inhibitors of vaccinia virus (Venus reporter) | 0.46% of 330,000 active | Potency, µM (doses to about 36.5 µM), for inactives: at the highest dose activity change, negative = inhibition, hits mostly inhibitors | Vaccinia virus Venus reporter expression, fluorescence | AID 720580; calls by dose curve; tested in A549 cells; also: potency is read from the fitted curve at half-maximal effect; nearly all actives have a fitted effect of over 30% in size
# VACV mCherry inh = vaccinia inhibition (mCherry reporter) | Vaccinia virus mCherry reporter infection, fluorescence | Potency, µM (doses to about 36.5 µM), for the others: at the top dose activity change, negative = inhibition, hits mostly inhibitors | 0.63% of 310,000 active; calls by dose curve; tested in A549 cells; also: potency is read from the fitted curve at half-maximal effect; nearly all actives have a fitted effect of over 35% in size
# MARV entry inh = blocks Marburg virus binding to or entry into cells. 1.8% of 300,000 active. AID 540276. Potency, µM (highest dose often 37.8 µM), for the others: top-dose activity change, negative = inhibition, most hits filed as inhibitors. Marburg virus pseudotyped entry inhibition, cell reporter; calls by dose curve; tested in HEK293 cells; also: potency is read from the fitted curve at half-maximal effect
# Active calls of the source: *; i = inactive; u = inconclusive; x = not tested or not shown; + = active, no number; [ ] = another dose, or the depositor's remark. % is scaled to controls: 0 for no effect and ±100 for the full control effect.
SMILES,FMDV inh,HCMV antiviral,Lassa entry inh,VACV Venus inh,VACV mCherry inh,MARV entry inh
COc1ccc(-n2c(CNC(=O)c3ccccc3C(F)(F)F)nnc2SC)cc1,-9%,x,x,3%,-3%,x
Cc1cccc2sc(NNC(=O)c3cc(-c4cccs4)nc4ccccc34)nc12,u,-68*,u,-18%,u,-69%
Cc1cccc(CCNC(=O)c2nc(-c3ccc(Cl)cc3)n3c2CCCCC3)c1,-23%,-14,-23%[46.1 µM],-6%,-4%,x
C/C(=N\NC(=O)C1COc2ccccc2O1)c1ccc(C)o1 (centres undefined),11%,7,23%,-15%,-16%,14%
O=C(c1c[nH]c2ccccc12)N1CCOCC1,9%,-21,-11%,1%,i,-24%[46.1 µM]
COc1ccccc1CCNC(=O)c1cc(COc2cccc(C(F)(F)F)c2)on1,0%,+,x,x,x,x
CCC(C)C(=O)Nc1nc(-c2ccc3c(c2)NC(=O)CO3)cs1 (centres undefined),-19%,66,-2%,x,x,u
O=[N+]([O-])c1ccc(N=Nc2ccc(O)cc2O)cc1,10%,-99*,10µM*,u,u,u
Cc1ccc(CNC(=O)CSc2ccc(-c3ccccn3)nn2)cc1,20%,3,u,u,7.1µM*,u
Nc1ccc2ccccc2c1C(=O)c1ccccc1,-2%,-9,3%[46.1 µM],4%,u,4%[46.1 µM]
COc1cccc(-c2cc(C(=O)NCc3ccccc3)[nH]n2)c1,50%,52,7.9µM*,-14%,-13%,x
COc1ccc(C=O)cc1COc1ccccc1F,u,-34,u,-20%,-3%,u
Cc1ccc2c(c1)NC(=O)CC(c1ccccc1)=N2,11%,u,24%,-8%,-12%,-27%
Cc1nn(Cc2c(F)c(F)c(F)c(F)c2F)c(C)c1NC(=O)c1nn(C)cc1[N+](=O)[O-],-21%,-33,-24%[14.3 µM],-28%,-7%,2%
CCOC(=O)C1=C(COC(=O)CCOc2ccc(C)cc2)NC(=O)NC1C (centres undefined),-22%,-69*,u,u,u,u
CCOc1ccc(-c2nnc(SCC(=O)Nc3ccc4c(c3)c3ccccc3n4CC)n2N)cc1,-23%,-61*,u,x,x,12µM*
COc1ccc(C(=O)c2ccc(N3CCN(C(=O)c4ccc(F)cc4)CC3)c(F)c2)cc1Br,u,-88*,-14%,-17%,-8%[1.46 µM],7%
N=c1c2c(-c3ccccc3)c(-c3ccccc3)n(Cc3ccco3)c2ncn1CCN1CCOCC1,-2%,-33,u,x,x,10µM*
O=C(Nc1cccc(Cl)c1)Nc1cc(S(=O)(=O)N2CCCCC2)ccc1Cl,u,-99*,u,u,-25%,4µM*
COc1ccc([C@@H]2[C@H](C(=O)N3CCCC3)CC(=O)N2C(=O)c2ccccc2)cc1,x,-4,x,x,x,x
O=C(Nc1cccc(Cl)c1)Nc1cccc(Cl)c1,-1%,u,-22%,u,u,u
CCN(CC)S(=O)(=O)c1ccc(C(=O)NCCSc2c[nH]c3ccccc23)cc1,-10%,4,26µM*,-9%,4%,-11%
Cc1ccc(C(=O)C(C(=O)/C=C/c2ccccc2)=C2SCCCS2)cc1,11µM*,-97*,22µM*,u,u,u
COc1ccc(Nc2c3ccccc3nc3ccccc23)cc1,u,-102*,u,u,u,u
Cn1cnc([N+](=O)[O-])c1NCc1ccccc1,1%,-22,x,x,x,x
SMILES,FMDV inh,HCMV antiviral,Lassa entry inh,VACV Venus inh,VACV mCherry inh,MARV entry inh
Cc1nn(-c2ccccc2)c(Cl)c1/C=C(\C#N)C(=O)NC(C)C,25µM*,u,-25%,5%,-3%,-5%
COC(=O)C=C1CCC2C3CCC4=CC(=O)C(Br)CC4(C)C3C(=O)CC12C (centres undefined),u,-23,u,-12%,-5%,11µM*
FC(F)(F)c1cccc(-c2cnc3ccc(C4CC4)nn23)c1,x,-82*,x,x,x,x
c1ccc(CNc2ncnc3sccc23)cc1,u,-94*,x,x,x,x
COc1ccc(CCn2c(-c3ccco3)nc3ccccc3c2=O)cc1OC,32µM*,7,u,-10%,-13%,u
O=C(O)c1cccc(-c2csc(C(O)c3cccc(Cl)c3)n2)c1 (centres undefined),47%,47,x,0%,i,x
Cc1cc(C)n(-c2ccc(C(=O)Nc3cccc([N+](=O)[O-])c3)cc2)n1,-29%,u,4%,-6%,-18%,u
COc1cc(-c2nnc(COc3ccc4ccccc4c3)o2)cc(OC)c1OC,0%,-107*,u,-20%,-21%,-8%
COCCNc1ccc(-c2nc(-c3ccncc3)no2)cc1[N+](=O)[O-],37%,19,13%[46.1 µM],-3%,-3%,20%[46.1 µM]
CCOC(=O)c1c(-c2ccc(OC)cc2)oc2ccc(OC(=O)N(C)C)cc12,u,-21,u,x,x,18µM*
CCOC(=O)c1cnn(-c2ccc(Cl)cc2)c1C1CCN(C(=O)OC(C)(C)C)CC1,u,-24,3.3µM*,-29%,u,u
FC(F)Sc1ccc(-n2c(-c3ccc(Cl)cc3)c[n+]3c2CCC3)cc1,-25%,-25,x,-3%,-1%,x
COc1ccccc1CC(=N)N1C[C@@H]2C(=O)CCC(c3ccccc3)(c3ccccc3)[C@@H]2C1,-23%,x,x,x,x,x
CCN(CC)S(=O)(=O)c1ccc(N2CCOCC2)c(NC(=O)c2cc3ccccc3o2)c1,0%,-73*,x,-25%,i,x
COc1ccc(CN2CCC3(CC2)c2ccccc2[C@@H](NC(=O)c2ccsc2)[C@@H]3OC)cc1O,2%,x,x,-10%,-16%,x
C[C@H](NC(=O)C[C@@H]1C[C@@H]2c3cc(NC(=O)C4CCC4)ccc3O[C@@H]2[C@@H](CO)O1)c1ccccc1,x,-18,x,x,x,x
COc1ccc([C@]23Cc4c(ccc5ccccc45)[C@H](O2)C2=C(CCCC2=O)O3)cc1,x,x,x,x,x,-21%[14.2 µM]
CCN(CC)S(=O)(=O)c1ccc(NC(=O)c2ccc(Sc3nncn3C)c([N+](=O)[O-])c2)cc1,-28%,-81*,u,u,u,-4%
CN(C)c1ccc(NC(=O)CSc2nc(N)c(C(=O)Nc3ccc(N(C)C)cc3)s2)cc1,u,u,u,4µM*,4µM*,u
O=C1NC(=O)N(CCc2ccc(F)cc2)C(=O)/C1=C\C=C\c1ccccc1,10µM*,-33,x,5%,-8%,9%[46.1 µM]
COc1ccc(Oc2ncc3nc(-c4cccs4)c(=O)n(C)c3n2)cc1,6%,x,x,x,x,x
CCCCOc1cccc(C(=O)Nc2cc3nn(-c4ccc(F)cc4)nc3cc2C)c1,53%,20,u,-13%,-12%,u
CCN(CC)c1nc(Nc2ccc(Cl)cc2)nc(OCC#N)n1,u,-68*,-4%,u,x,u
O=C(NCc1ccccc1)c1ccc(CSc2nc3cccnc3n2Cc2cccc(F)c2)cc1,0%,-67*,u,-2%,-24%,x
COC(=O)[C@]12CCCCC=C1N(CCC1=CCCCC1)C(=O)[C@H](CC(=O)N1CCN(C(=O)C3CC3)CC1)C2,0%,-25,x,-7%,21%,x
CCOc1cccc(C2C=C(c3ccc4c(c3)OCO4)NC(c3cccc(Br)c3)N2)c1O (centres undefined),x,x,x,-16%,21%,x

# Screens as filed in PubChem.
